Experimental data taken from ChEMBL document CHEMBL4513216, “Probing the Open Global Health Chemical Diversity Library for Multistage-Active Starting Points for Next-Generation Antimalarials” (ACS Infect Dis, 2020).
About 8,600 (12%) of roughly 69,000 compounds showed an effect of 50% or more. Many of the other results were omitted from the sample, so strong results are more common in it than they were.

These compounds were tested on Plasmodium berghei (assay: Screen against P. berghei liver stage (PbLuc), transformed with Luciferase, at 10uM). Conditions: tested at 10 uM.
Format: functional, HepG2

Compound | INHIBITION
O=C(NCCOc1ccc(C(F)(F)F)cn1)c1ccoc1 | 57.5%
CC1(C)CN(C(=O)CC2CCC2)C[C@]1(C)O | 47.4%
Cc1ccc(N2CC[C@H](OCC3CC3)[C@@H]2Cc2cccnc2)nn1 | 42.4%
CC(=O)N1CCCC(Cc2cnc(C(=O)N3CCC(C)CC3)cn2)C1 (configuration not stated) | 6.32%
Cn1cc(NC(=O)C2CC(c3ccccc3)C2)ccc1=O (configuration not stated) | -5.1%
O=C(O)CC1COCCN1C(=O)C1(c2ccc(Cl)cc2)CCC1 (configuration not stated) | 1.74%
CC(=O)N1CCN([C@@H]2CC[C@@H](NC(=O)c3cc(C)cs3)[C@H]2O)CC1 | 33.7%
Cc1cccc(C(=O)N2CC(=O)N(c3ccccc3Cl)CC2C)n1 (configuration not stated) | 28.2%
CC(C)c1ncncc1C(=O)NCCN1CCCC1 | 29%
CN(Cc1ccncc1)CC1CCCN(CCc2ccc(Cl)cc2)C1 (configuration not stated) | 65.9%
COCC1CC2(CCN(Cc3ccoc3)CC2)CN1C(C)C (configuration not stated) | -1.26%
CCc1nnc(CS(=O)(=O)c2ccc(C)cc2)n1C | 35.1%
COCCN1CCc2ncnc(NC3CC3)c2CC1 | -31.1%
CC1CCCN(c2ncc(-c3ccccc3F)c(-c3nccn3C)n2)C1 (configuration not stated) | 75.45%
c1cncc(COCc2cncc3c2CCN(Cc2ccoc2)C3)c1 | 54.8%
COc1ccc(CN2CCC3(CC2)NC(=O)CC3c2ccncc2)cc1 (configuration not stated) | 30.7%
O=c1ccc2c(n1Cc1cccnc1)CCN(CC1CCOC1)CC2 (configuration not stated) | -5.63%
Cn1cncc1C(=O)N1CCOC2(COCCN(CC3CC3)C2)C1 (configuration not stated) | -8.23%
CN1CCOC(CNCc2coc(-c3ccccc3Cl)n2)C1 (configuration not stated) | 16.8%
Cc1cnc(NCC(C)(C)N2CCOCC2)nc1 | 65.7%
COc1ccc(CN2Cc3nnn(C)c3C(COCCN(C)C)C2)cc1 (configuration not stated) | 16.4%
CN(Cc1cncnc1)[C@@H]1CN(C(=O)C2CC2)[C@@H]2CCCO[C@H]12 | -7.7%
Cc1cccc(N2CCCC3(C2)CN(S(=O)(=O)C2CC2)CCO3)c1 (configuration not stated) | 20.1%
Cn1ccc(CN2CCC3(CC2)CC(Nc2cnccn2)CO3)n1 (configuration not stated) | 46.7%
CNc1ncccc1CN1CCN(C(C)=O)CC(C(N)=O)C1 (configuration not stated) | -61.5%
COCCn1cc(NC(=O)NCC(c2cccc(F)c2)N(C)C)cn1 (configuration not stated) | 49.7%

Compound | INHIBITION
COc1cccc(OC)c1CN1CC(=O)N(c2ccc(C)cc2)CC1C (configuration not stated) | 76.8%
Cc1nc(Cn2c3c(ccc2=O)CC(N)CC3)cs1 (configuration not stated) | 9.65%
Cc1cccc2[nH]c(C3CCCN(Cc4ccccc4C(=O)O)C3)nc12 (configuration not stated) | 37.6%
CN(Cc1ccncc1)Cc1cnn(-c2ccc(F)cc2)c1 | 51.8%
C[C@@H](NC(=O)c1cccnc1)c1onc(-c2ccccc2)c1C(=O)O | 7.5%
CCCS(=O)(=O)N1CCN(c2cc(-n3cnc(C)c3C)ncn2)CC1 | 27.2%
NC(=O)c1ccc(CN2CCCC(N3CCCC3)C2)cc1 (configuration not stated) | -3.95%
CN(C)c1nc2ncc(Cl)cc2cc1C#N | -8.35%
O=C(Nc1ccc(N2CCCCC2)nc1)N1CCc2sccc2C1 | -10.8%
O=C(CSc1ccccc1F)NS(=O)(=O)c1ccc2c(c1)OCCO2 | 40.9%
CC(C)Cc1nc(CN2CCC(NC(=O)c3cccs3)CC2)no1 | 24.2%
CCN1C[C@@H]2[C@@H](OC)CCN(C(=O)Cc3ccsc3)[C@@H]2C1 | 11.2%
CCCNCc1ccc(OCc2ccc3c(c2)OCCO3)cc1 | 25.1%
CCN(CC)S(=O)(=O)N1CCCC(c2nccn2Cc2ccncc2)C1 (configuration not stated) | 70.1%
O=C(CSc1nncs1)N1CCN(Cc2ccc(Cl)cc2)CC1 | 87.2%
COc1cccc(N2CCC(CNCc3cccc(C#N)c3)C2)c1 (configuration not stated) | 26.4%
CN(C)c1ccc(NC(=O)C2CN(Cc3ccccc3)CCO2)cn1 (configuration not stated) | 52.6%
CN(C)CCn1c2c(ccc1=O)CCN(Cc1cnn(C)c1)CC2 | -3.26%
Cc1occc1C(=O)N1CCC2(CCN(C(=O)c3cccnc3)C2)CC1 | 28.5%
CC(C)(C)C(=O)CN1Cc2ccccc2NCCC1=O | 10.9%
COCCN1CCCN(C(=O)c2scnc2C)CC1 | -2.03%
COCC(=O)N1CCCCC1c1nc(C)c2c(n1)N(CC1CC1)C(=O)C2 (configuration not stated) | 23%
CO[C@@H]1CC[C@H]2[C@H]1OCCN2C(=O)COc1ccc(C)cc1 | 47.5%
CN1CC(c2ccccc2)CC12CCN(C(=O)c1c(Cl)cnn1C)CC2 (configuration not stated) | 55.1%
Cc1ccn(CCNC(=O)C2CCN(S(=O)(=O)c3ccc(F)cc3)C2)n1 (configuration not stated) | 3.91%
Cc1ccc(Cl)cc1NC(=O)C1CSc2ncc(C)c(=O)n2C1 (configuration not stated) | -34.5%

Compound | INHIBITION
Cc1ncc(Cl)c(C(=O)N2CCCC(n3nc(C)nc3C)C2)n1 (configuration not stated) | 17.265%
COCC(=O)N1CCCN(c2ncnc3c2CCNCC3)CC1 | 11.7%
Nc1ncnc2c1ncn2[C@H]1CCN(Cc2ccsc2)CC[C@@H]1O | 17.4%
O=S(=O)(NCc1ccccc1)Nc1ccc(-n2cncn2)cc1 | 35%
COc1ccc(OCc2cc(C(=O)N3CCN[C@H](C)C3)n[nH]2)c(Cl)c1 | 65.1%
N#Cc1ccc(C(=O)N2CC[C@H]3[C@H]2CCN3CC2CC2)cc1 | 27.2%
COCCC(C)NCc1ccccc1-n1ccnc1 (configuration not stated) | 15.2%
CCn1cc(S(=O)(=O)N2CCN(S(=O)(=O)c3ccc(Br)s3)CC2)cn1 | 41%
Cc1nccn1CCCNc1ncccc1C#N | 18.4%
COCCn1ccnc1CN(Cc1ccccn1)Cc1sccc1C | 71%
CCC(c1ccccc1)N1CCN(CCO)CC1 (configuration not stated) | 52.1%
CCc1ccsc1C(=O)NCCn1nc2ccccn2c1=O | 14.4%
CC[C@@H](C)[C@H](NC(=O)Cn1ccc2c(Cl)cccc21)C(=O)O | -19.7%
CC(Cn1cccn1)NCc1csc(COc2ccc(F)cc2)n1 (configuration not stated) | 33.7%
Cc1cc(C2CCCN(CCCS(N)(=O)=O)C2)n[nH]1 (configuration not stated) | 16.8%
CS(=O)(=O)CC(=O)N1C[C@H]2CCC[C@@]2(COc2ccccn2)C1 | -0.453%
COc1ccc(CNC(Cc2ccsc2)c2ccc(C)cn2)cc1OC (configuration not stated) | 44.3%
c1nc(N2CCOCC2)ncc1-c1cncn1CCCN1CCCCC1 | 26.585%
COc1ccc(CCn2cnc(C#N)n2)cc1 | -7.46%
COc1ccc(-c2cc3nc([C@H](C)NC(=O)C4CC4)nn3cn2)cc1 | -5.71%
COc1cc2c(cc1CN1CCCCC1CN1CCOCC1)CCC2 (configuration not stated) | 13.9%
CN(Cc1cccnc1)C1CC2(CCN(C(=O)c3ccnnc3)CC2)C1 | 53.9%
C=Cn1ncc(CN2C[C@@H]3CCCN3C[C@H]2Cc2ccccc2)c1C | 51.5%
CCCOc1c(Cl)cc(C(=O)N2CCOC23CCN(C)CC3)cc1Cl | 55.4%
CC(=O)Nc1cccc(CN2CCN(C3=NCC(C)(C)S3)CC2)c1 | 42.1%
O=C1CC[C@H]2[C@H](CCN2C(=O)C2CCCO2)N1Cc1cccnc1 (some centres not stated) | 5.96%

Compound | INHIBITION
COCCN1CCC(NCc2ccc(Cl)cc2)C1 (configuration not stated) | 23.4%
Cc1cnc(-c2nc(C3CCCN(Cc4cccs4)C3)no2)cn1 (configuration not stated) | 14.975%
CCOCCN1CCN(CCOC)CC1C (configuration not stated) | 11.4%
COC(=O)CN(C)C1CCc2ccccc21 (configuration not stated) | 20.1%
COc1ccccc1C(=O)NCCC(=O)Nc1c(C)nn(C)c1C | 51.8%
Cc1cc(C)n(CC2CCCCN2C(=O)c2ccc3[nH]nnc3c2)n1 (configuration not stated) | 20.9%
CC(=O)N1CCN(C(=O)c2[nH]nnc2Nc2ccccc2F)CC1 | -1.45%
O=C(CCc1nnc(-c2ccsc2)o1)NCC1CCN(C2CC2)C1 (configuration not stated) | -6.04%
CN(CCCc1n[nH]c(N)c1C#N)C(=O)Nc1cc(Cl)cc(Cl)c1 | 63.7%
CC1CN(CCOc2cccc(C#N)c2)CCN1Cc1nccn1C (configuration not stated) | -3.2%
O=C(Cn1nc2ccccc2n1)N1CCCn2cncc2C1 | 1.37%
Cn1cncc1-c1nnc([C@H]2CCN(C3CCOCC3)C2)o1 | 4.61%
O=C(Cn1cc(Cl)cn1)N1CCCC(c2ccn[nH]2)C1 (configuration not stated) | 28%
O=C(NCc1nnc2n1CCCCC2)N(Cc1ccncc1)C1CC1 | 26.5%
CC(=O)Nc1nc(C)c(S(=O)(=O)NCCc2ccccn2)s1 | -1.85%
CCCS(=O)(=O)NCc1cccnc1Oc1ccc(C)nc1 | 1.93%
COCCN1C[C@@H]2CC[C@H]1CN(C(=O)c1ccc(Cl)cc1)C2 | 66.1%
Cc1nc(C2CCCNC2)cc(N(C)CCc2ccccc2)n1 (configuration not stated) | -16.5%
CC(C)N1CCO[C@@H]2CN(C(=O)Cc3cccs3)CC[C@@H]2C1 | 59.3%
CN1CCCC1CNC(=O)CCCOc1ccc(Br)cc1 (configuration not stated) | -62.6%
CCn1nc(C)cc1C(=O)OCC1CC(=O)N(Cc2ccccc2)C1 (configuration not stated) | 10.1%
CNC(=O)[C@H]1C[C@H]2OCC[C@H]2N(CC2CC2)C1 | 10.5%
CC(C)c1nc(O)c2nnn(C[C@H]3CCCN(Cc4cccs4)C3)c2n1 | 2.55%
CNC(=O)c1cccc(CCNC(=O)N2CCc3ccccc3C2)c1 | 3.73%
